From PubChem BioAssay
HP1b chromo inh: inhibitors of HP1-beta chromodomain binding to methylated histone tails; P83916; AlphaScreen HP1-beta / biotin-H3K9me3 peptide binding; Potency, µM (series often up to 114 µM), actives largely listed as inhibitors; 390,000 compounds, 0.56% hits; AID 540317; further: nearly all actives have a fitted effect of over 70% in size
Target sequence (P83916 whole entry, looked up): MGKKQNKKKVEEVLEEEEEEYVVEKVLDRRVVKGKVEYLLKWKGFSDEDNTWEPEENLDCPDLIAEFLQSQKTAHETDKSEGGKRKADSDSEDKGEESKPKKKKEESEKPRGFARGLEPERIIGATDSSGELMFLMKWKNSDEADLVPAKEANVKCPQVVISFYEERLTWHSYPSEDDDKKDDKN
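Compound inhibition of the preformed complex between 50 nM HP1-beta and 50 nM biotinylated H3K9me3 peptide was read by AlphaScreen. Buffer was PBS pH 7.4 with 0.01% Tween-20. Incubations ran 30 min at room temperature, with 10 ug/mL donor/acceptor beads.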
BAZ2B block: BAZ2B (human) inhibition. Potency, µM (series often up to 114 µM), actives largely listed as inhibitors. AlphaScreen BAZ2B-H3K14Ac peptide displacement. 360,000 compounds, 4.4% hits. Q9UIF8; further: nearly all actives have a fitted effect of over 60% in size
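Compounds, titrated to a top concentration of 110 uM, were incubated 30 min at room temperature with preformed BAZ2B/acetyl-K14 H3 peptide complex (50 nM each). Proximity signal was measured by AlphaScreen after 20 min with beads.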
G9a block: G9a (human) methyltransferase inhibition; 350,000 compounds, 8.8% hits; AID 504332; Potency, µM (doses to about 102 µM), hits mostly inhibitors; G9a H3K9 monomethylation, AlphaScreen, 2 h; Q96KQ7; further: nearly all actives have a fitted effect of over 75% in size
Target sequence (Q96KQ7 913-1193 limits assumed): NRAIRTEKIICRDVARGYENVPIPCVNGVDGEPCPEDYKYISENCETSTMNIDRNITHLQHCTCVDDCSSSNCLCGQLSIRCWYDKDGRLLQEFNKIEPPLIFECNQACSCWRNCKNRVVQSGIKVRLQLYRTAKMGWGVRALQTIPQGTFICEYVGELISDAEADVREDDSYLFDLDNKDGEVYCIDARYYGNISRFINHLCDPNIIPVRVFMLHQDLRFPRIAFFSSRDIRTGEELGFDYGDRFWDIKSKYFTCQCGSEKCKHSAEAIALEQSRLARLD
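Methyltransferase reactions run at room temperature for 2 h (20 nM enzyme, 500 nM biotin-H3K9 peptide, 20 uM SAM) after a 15 min compound preincubation; product detected by AlphaScreen beads and anti-H3K9me1 antibody.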
GLS inhibitor: glutaminase GLS (human) inhibition; O94925; GLS enzymatic activity, qHTS titration; Potency, µM (top dose mostly 45.5 µM), usual class: inhibitors; 410,000 compounds, 0.21% hits; AID 624170
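hKGA in 45 mM KH2PO4 (pH 8.2), 0.02% Tween-20 with compound, then 1mM L-Glutamine (stock as added) plus glutamate oxidase/HRP/Amplex red coupling mix. Fluorescence read initially and after 30 min at RT; signal change reflects glutamate formation.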
JMJD2A Tudor: inhibitors of human JMJD2A Tudor domain. O75164. AlphaScreen JMJD2A-Tudor / H3K4me3 peptide binding. Potency, µM (titrated, usually from 114 µM), actives largely listed as inhibitors. 390,000 compounds, 4.4% hits. AID 504339; further: nearly all actives have a fitted effect of over 50% in size
Of the large screens only hits and unclear results are named; the others gave an inactive call. Only some compounds are listed: those with a hit (about 10% of all), similar ones and a draw of the others. The call rests on the fitted dose curve; in most records, active means well fitted curve in the direction sought with a large enough effect; inconclusive means small, poorly fitted or top-dose-only effect, or another doubt; inactive means no such curve, though single readings can be large; an effect the other way counts as inactive or inconclusive.

Cc1ccccc1-c1cc2nc(NCc3ccc4occc4c3)n(C)c(=O)c2s1	none (no result: HP1b chromo inh, BAZ2B block, G9a block, JMJD2A Tudor)
COc1ccc(/C=C(/C#N)c2nc(-c3ccc(-c4ccccc4)cc3)cs2)cc1	none
O=C(CC1C(=O)N(c2ccc(F)cc2)C(=O)N1Cc1ccc2c(c1)OCO2)Nc1ccc(Cl)cc1 (stereo not given)	none
COCCNCC(=O)Nc1ccc(C)c(S(=O)(=O)N2CCCCC2)c1	HP1b chromo inh inconclusive, G9a block 8.9µM, JMJD2A Tudor 35µM (no result: BAZ2B block)
COc1ccc(C(=O)N2CCC(C)(C(=O)NS(=O)(=O)C3CC3)C2)c(OC)c1 (stereo not given)	none (no result: HP1b chromo inh, BAZ2B block, G9a block, JMJD2A Tudor)
CCN(CC)c1ccc(S(=O)(=O)N2CCOCC2)cc1NC(=O)CSc1nncn1C	G9a block inconclusive
Oc1cccc(-c2sc3ccccc3c2-c2ccc(OCCN3CCCCC3)cc2)c1	none (no result: HP1b chromo inh, BAZ2B block, G9a block, JMJD2A Tudor)
CCCOc1ccc(-c2nc(-c3ccc(N)cc3)cs2)cc1	BAZ2B block inconclusive (no result: HP1b chromo inh, GLS inhibitor, JMJD2A Tudor)
Nc1ccc(C(=O)Nc2ccc(OC(F)(F)C(F)F)c(NC(=O)c3ccc(N)cc3)c2)cc1	G9a block inconclusive
CC(/C=C1\SC(=S)N(NC(=O)c2ccc(C)cc2)C1=O)=C\c1ccccc1	BAZ2B block inconclusive, G9a block inconclusive, JMJD2A Tudor inconclusive
O=C(C(=O)N1CCCc2ccccc21)c1c[nH]c2ccccc12	none
Cc1ccccc1Cn1cc(NC(=O)c2cc(-c3ccc(Cl)cc3)on2)cn1	none
NC(=O)C1CCN(Cc2nc3cc(C(F)(F)F)ccc3c(=O)[nH]2)CC1	G9a block 14µM
CCOC(=O)c1ccc(CC(=O)c2ccc(O)cc2O)o1	G9a block 22µM
CC(NC(=O)Cn1cc(C(=O)C2CC2)c2ccccc21)c1ccccc1 (stereo not given)	JMJD2A Tudor 79.4µM
COc1ccc(NC(C)=O)cc1S(=O)(=O)Nc1ccc(OCc2ccccc2)cc1	BAZ2B block inconclusive, G9a block 44.7µM, GLS inhibitor inconclusive, JMJD2A Tudor inconclusive
O=c1/c(=C/c2ccc(O)c([N+](=O)[O-])c2)sc2nc3ccccc3n12	HP1b chromo inh inconclusive, BAZ2B block inconclusive, G9a block inconclusive, JMJD2A Tudor 45µM
COc1ccc(-c2ocnc2C(=O)N2CCN(Cc3cccnc3)CC2)cc1	none
Cc1ccc(S(=O)(=O)N2CCN(C(=O)c3ccc(-n4cncn4)c([N+](=O)[O-])c3)CC2)cc1C	none
O=C(Cc1cccs1)NNC(=S)NC(=O)c1ccc(F)c(F)c1	G9a block inconclusive
NNC(=O)Nc1cccc(C(F)(F)F)c1	none
C=C(C)C(=O)Nc1cccc(C2=NOC3(C2)C[C@@H](C(N)=O)N(C(=O)c2ccc(Cl)cc2)C3)c1 (stereo not given in full)	HP1b chromo inh 7.94µM, BAZ2B block 11.2µM, G9a block inconclusive, GLS inhibitor 10µM, JMJD2A Tudor 7.08µM
Cc1nnc(-c2ccc(N3CCCCCC3)c([N+](=O)[O-])c2)o1	BAZ2B block inconclusive, G9a block 45µM, JMJD2A Tudor inconclusive
Cn1c(SCC(=O)N2CCN(S(=O)(=O)c3ccc(Cl)cc3)CC2)nc2ccccc21	G9a block inconclusive
O=C(O)C1[C@H]2C(=O)N(C3CCCC3)C[C@]23C=C[C@H]1O3 (stereo not given in full)	none
CN1CCCC(OC(=O)c2ccccc2Br)C1 (stereo not given)	none
Cc1cc([N+](=O)[O-])cnc1Sc1nccn1C	BAZ2B block 50µM
COC(=O)c1ccc(C(=O)N(CCN(C)C)c2nc3c(Cl)cccc3s2)cc1	G9a block 56µM (no result: BAZ2B block)
CCOC(=O)C1CCN(CC(C)(C)NS(=O)(=O)c2ccc(Cl)cc2)CC1	HP1b chromo inh 79µM, BAZ2B block 50µM, G9a block 11µM, JMJD2A Tudor 3.2µM
c1ccc(Nc2ncnc3sc4c(c23)CCC4)cc1	none
Cc1ccccc1S(=O)(=O)Cc1ccc(C(=O)N2CC(C)CC(C)C2)o1 (stereo not given)	G9a block inconclusive
Cc1nnsc1-c1nc2ccccc2[nH]1	G9a block 28.2µM (no result: BAZ2B block)
CNC(=S)N/N=C/c1cn(CCOc2ccccc2OC)c2ccccc12	BAZ2B block inconclusive
Cc1ccc(S(=O)(=O)NNC(=O)c2cnn(-c3ccccc3)c2C(F)(F)F)cc1	none
CCOC(=O)C1=C(C)N=c2s/c(=C/c3ccc(OCC(=O)O)cc3)c(=O)n2C1c1ccc(F)cc1 (stereo not given)	BAZ2B block inconclusive, G9a block inconclusive, JMJD2A Tudor 79.4µM
Cc1ccc(NC(=O)C2=CC(c3cccs3)=NS(=O)(=O)N2C)cc1	none
CCCN1CCN(c2ncnc3sc(C(=O)Nc4cccc(Cl)c4C)c(C)c23)CC1	none
OCCN(Cc1ccccc1)Cc1ccccc1F	HP1b chromo inh 45µM, BAZ2B block 25µM, G9a block 2.5µM, JMJD2A Tudor 1.8µM
COc1cccc(NC(=O)CN(C)C(=O)c2c(C)nn(CC(C)C)c2Cl)c1	none
CCN(c1ccccc1)S(=O)(=O)c1ccc(OC)c(NC(=O)c2cc(Cl)ccn2)c1	G9a block 56µM
CS(=O)(=O)N(CCC#N)Cc1ccc(/C=C2\C(=O)Nc3ccccc32)o1	G9a block 45µM
C=C(C)CN(CC)C(=O)CSc1ccc(S(=O)(=O)N2CCN(C)CC2)cn1	G9a block 45µM
CCC(CC)C(=O)Nc1ccc2nc(SCc3ccccc3)sc2c1	none
C[C@@H](C[C@@H](O)[C@H](O)C(C)(C)O)[C@@H]1CC[C@]2(C)C3=CC[C@H]4C(C)(C)C(=O)CC[C@]4(C)[C@H]3CC[C@@]12C	none
Cc1csc(NC(=O)CN(C)S(=O)(=O)c2cccc3cccnc23)n1	none
COc1ccc(C(=O)N/N=C(\C)c2ccccn2)cc1OC	BAZ2B block 7.9µM, JMJD2A Tudor 22µM (no result: G9a block)
C(=C/c1nccc2c1[nH]c1ccccc12)/c1ccc2c(c1)OCO2	none
